According to PubChem BioAssay (Tox21):
A number with no mark means an inactive call. Records with an inconclusive call do not appear. A call without a number means that no potency is given here. The source made the active and inactive calls. Calls follow the shape of the full dose curve.

Molecular target: Acetylcholinesterase (Homo sapiens) (UniProt P22303)
Experiment: Acetylcholinesterase (AChE) small molecule antagonists: colormetric cell-based qHTS assay (AID 1347395); also: nearly all actives have a fitted effect of over 30% in size
Settings: SH-SY5Y cells AChE activity, colorimetric (Ellman); series mostly up to 115 µM
Summary of the method: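 AChE inhibition read colorimetrically via DTNB–thiocholine in SH-SY5Y cells. Compound 30 min, substrate 90 min, both 37 C.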

Acetylcholinesterase (Homo sapiens), sequence (P22303 whole entry, looked up): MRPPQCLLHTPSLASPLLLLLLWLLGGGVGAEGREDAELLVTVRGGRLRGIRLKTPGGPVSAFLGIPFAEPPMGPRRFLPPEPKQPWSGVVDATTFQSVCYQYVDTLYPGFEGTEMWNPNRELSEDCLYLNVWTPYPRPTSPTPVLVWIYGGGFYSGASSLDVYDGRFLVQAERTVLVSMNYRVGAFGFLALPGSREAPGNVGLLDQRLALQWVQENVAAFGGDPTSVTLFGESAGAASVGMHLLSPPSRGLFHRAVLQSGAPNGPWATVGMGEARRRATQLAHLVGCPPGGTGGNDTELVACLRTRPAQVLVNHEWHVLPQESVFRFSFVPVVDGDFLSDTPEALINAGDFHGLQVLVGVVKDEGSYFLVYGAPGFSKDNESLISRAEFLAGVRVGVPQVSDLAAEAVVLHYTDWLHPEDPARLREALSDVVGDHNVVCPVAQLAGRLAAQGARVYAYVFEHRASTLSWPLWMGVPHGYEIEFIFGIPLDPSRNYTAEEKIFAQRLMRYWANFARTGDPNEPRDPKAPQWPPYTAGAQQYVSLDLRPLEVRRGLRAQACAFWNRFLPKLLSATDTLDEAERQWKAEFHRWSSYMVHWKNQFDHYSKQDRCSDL

| SMILES | Potency |
| --- | --- |
| CCCCCCCCS | inactive |
| Cc1ccc(C=O)cc1C | inactive |
| C=CCCCCCCCCOC(C)=O | inactive |
| CCCCCCCCCCCCCCCBr | inactive |
| NNS(=O)(=O)c1ccc(Oc2ccc(S(=O)(=O)NN)cc2)cc1 | inactive |
| OC[C@@H](O)[C@H](O)[C@H](O)[C@@H](O)CO | inactive |
| CC(C)c1ccc2sc3ccccc3c(=O)c2c1 | inactive |
| CCCCCCN | inactive |
| CN(C)CCOC(=O)C(c1ccccc1)C1(O)CCCC1 (stereo not given) | inactive |
| O=C1[C@@H]2[C@H]3CC[C@H](C3)[C@@H]2C(=O)N1CCCCN1CCN(c2ncccn2)CC1 | inactive |
| c1cnc2c(n1)CCCC2 | inactive |
| Cc1nc2ccc(Cl)cc2[nH]1 | inactive |
| CCOC(=O)COC(=O)c1ccccc1C(=O)OCC | inactive |
| COS(=O)(=O)C(F)(F)F | inactive |
| O=S(=O)(O)c1ccc2cc(O)ccc2c1 | inactive |

Molecular target: Acetylcholinesterase (Homo sapiens) (UniProt P22303)
Experiment: Acetylcholinesterase (AChE) small molecule antagonists: enzyme-based qHTS assay (AID 1347397); also: nearly all actives have a fitted effect of over 55% in size
Settings: Potency: AChE enzyme activity inhibition; outcome: AChE enzyme activity inhibition; series mostly up to 115 µM
Summary of the method: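 Compound or DMSO vehicle was pin-transferred onto recombinant human AChE (50 mU/mL as dispensed) and left 30 min at room temperature. Acetylthiocholine with DTNB then started the reaction, read colorimetrically 10 min later.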

| SMILES | Potency | activity change, negative = inhibition |
| --- | --- | --- |
| CN(C)CCN(C)CCN(C)C | inactive |  |
| C=C(C)C(=O)OCCOc1ccccc1 | inactive |  |
| Cc1cc(C)c(N)c(Cl)c1 | inactive |  |
| Cc1ccc(N=Nc2c(O)ccc3ccccc23)c(C)c1 | inactive |  |
| C[C@]12C=CC(=O)C=C1CC[C@@H]1[C@@H]2[C@@H](O)C[C@@]2(C)[C@H]1CC[C@]2(O)C(=O)CO | inactive |  |
| OCc1ccccc1 | inactive |  |
| CCCCCCCCCCCCCCCCBr |  | 2.89% [at 23.6 µM] |
| COc1ccc2c(c1)CCCC2=O | inactive |  |
| O=Cc1cc2ccccc2o1 | inactive |  |
| CCN(CC)CCOC(=O)C1(C2CCCCC2)CCCCC1 | inactive |  |
| CC1=CCC2CC1C2(C)C (stereo not given) | inactive |  |
| NS(=O)(=O)c1ccc(NC(=O)CCC(=O)O)cc1 | inactive |  |
| O=[N+]([O-])c1cccc(Cl)c1 | inactive |  |
| CCOCC(=O)O | inactive |  |
| CC(C)=CC(=O)C=C(C)C | inactive |  |
| O=C(OCCOCCO)c1ccccc1Nc1cccc(C(F)(F)F)c1 | inactive |  |
| CCCCCCS | inactive |  |
| CC(=O)Oc1ccc(C2(c3ccc(OC(C)=O)cc3)C(=O)Nc3ccccc32)cc1 | inactive |  |
| CC12CCC(CC1)C(C)(C)O2 | inactive |  |
| CC(=O)Oc1cccc2c1C(=O)c1c(OC(C)=O)cc(C(=O)O)cc1C2=O | inactive |  |

| SMILES | Potency | activity change, negative = inhibition |
| --- | --- | --- |
| NC(N)=Nc1nc(CSCC/C(N)=N/S(N)(=O)=O)cs1 | inactive |  |
| CCOC(=O)COc1ccc(C)cc1 | inactive |  |
| COC(=O)CCS | inactive |  |
| COC(=O)c1cccnc1 | inactive |  |
| COC(=O)c1nc(Cl)c(Cl)nc1N | inactive |  |
| CCCCCCCCS | inactive |  |
| Cc1ccc(C=O)cc1C | inactive |  |
| C=CCCCCCCCCOC(C)=O | inactive |  |
| CCCCCCCCCCCCCCCBr | inactive |  |
| NNS(=O)(=O)c1ccc(Oc2ccc(S(=O)(=O)NN)cc2)cc1 | inactive |  |
| OC[C@@H](O)[C@H](O)[C@H](O)[C@@H](O)CO | inactive |  |
| CC(C)c1ccc2sc3ccccc3c(=O)c2c1 | inactive |  |
| CCCCCCN | inactive |  |
| CN(C)CCOC(=O)C(c1ccccc1)C1(O)CCCC1 (stereo not given) | inactive |  |
| O=C1[C@@H]2[C@H]3CC[C@H](C3)[C@@H]2C(=O)N1CCCCN1CCN(c2ncccn2)CC1 | inactive |  |
| c1cnc2c(n1)CCCC2 | inactive |  |
| Cc1nc2ccc(Cl)cc2[nH]1 | inactive |  |
| CCOC(=O)COC(=O)c1ccccc1C(=O)OCC | inactive |  |
| COS(=O)(=O)C(F)(F)F | inactive |  |
| O=S(=O)(O)c1ccc2cc(O)ccc2c1 | inactive |  |

Molecular target: Acetylcholinesterase (Homo sapiens) (UniProt P22303)
Experiment: Acetylcholinesterase (AChE) small molecule antagonists: fluorescence cell-based qHTS assay (AID 1347398); also: nearly all actives have a fitted effect of over 50% in size; also: potency is read from the fitted curve at half-maximal effect
Settings: SH-SY5Y cells; Potency: AChE activity; outcome: AChE activity; series mostly up to 115 µM
Summary of the method: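 Using neuroblastoma SH-SY5Y cells as the enzyme source, test chemicals are preincubated 30 min at 37 C; AChE-driven acetylthiocholine cleavage is then quantified by thiocholine-dependent Thiolite Green fluorescence after 40 min at room temperature.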

| SMILES | Potency | activity change, negative = inhibition |
| --- | --- | --- |
| CN(C)CCN(C)CCN(C)C | inactive |  |
| C=C(C)C(=O)OCCOc1ccccc1 | inactive |  |
| Cc1cc(C)c(N)c(Cl)c1 | inactive |  |
| Cc1ccc(N=Nc2c(O)ccc3ccccc23)c(C)c1 | inactive |  |
| C[C@]12C=CC(=O)C=C1CC[C@@H]1[C@@H]2[C@@H](O)C[C@@]2(C)[C@H]1CC[C@]2(O)C(=O)CO | inactive |  |
| OCc1ccccc1 | inactive |  |
| CCCCCCCCCCCCCCCCBr |  | -0.68% [at 23.8 µM] |
| COc1ccc2c(c1)CCCC2=O | inactive |  |
| O=Cc1cc2ccccc2o1 | inactive |  |
| CCN(CC)CCOC(=O)C1(C2CCCCC2)CCCCC1 | inactive |  |
| CC1=CCC2CC1C2(C)C (stereo not given) | inactive |  |
| NS(=O)(=O)c1ccc(NC(=O)CCC(=O)O)cc1 | inactive |  |
| O=[N+]([O-])c1cccc(Cl)c1 | inactive |  |
| CCOCC(=O)O | inactive |  |
| CC(C)=CC(=O)C=C(C)C | inactive |  |
| O=C(OCCOCCO)c1ccccc1Nc1cccc(C(F)(F)F)c1 | inactive |  |
| CCCCCCS | inactive |  |
| CC(=O)Oc1ccc(C2(c3ccc(OC(C)=O)cc3)C(=O)Nc3ccccc32)cc1 | inactive |  |
| CC12CCC(CC1)C(C)(C)O2 | inactive |  |
| CC(=O)Oc1cccc2c1C(=O)c1c(OC(C)=O)cc(C(=O)O)cc1C2=O | inactive |  |

| SMILES | Potency | activity change, negative = inhibition |
| --- | --- | --- |
| NC(N)=Nc1nc(CSCC/C(N)=N/S(N)(=O)=O)cs1 | inactive |  |
| CCOC(=O)COc1ccc(C)cc1 | inactive |  |
| COC(=O)CCS | inactive |  |
| COC(=O)c1cccnc1 | inactive |  |
| COC(=O)c1nc(Cl)c(Cl)nc1N | inactive |  |
| CCCCCCCCS | inactive |  |
| Cc1ccc(C=O)cc1C | inactive |  |
| C=CCCCCCCCCOC(C)=O | inactive |  |
| CCCCCCCCCCCCCCCBr | inactive |  |
| NNS(=O)(=O)c1ccc(Oc2ccc(S(=O)(=O)NN)cc2)cc1 | inactive |  |
| OC[C@@H](O)[C@H](O)[C@H](O)[C@@H](O)CO | inactive |  |
| CC(C)c1ccc2sc3ccccc3c(=O)c2c1 | inactive |  |
| CCCCCCN | inactive |  |
| CN(C)CCOC(=O)C(c1ccccc1)C1(O)CCCC1 (stereo not given) | inactive |  |
| O=C1[C@@H]2[C@H]3CC[C@H](C3)[C@@H]2C(=O)N1CCCCN1CCN(c2ncccn2)CC1 | inactive |  |
| c1cnc2c(n1)CCCC2 | inactive |  |
| Cc1nc2ccc(Cl)cc2[nH]1 | 25.1 µM (active) |  |
| CCOC(=O)COC(=O)c1ccccc1C(=O)OCC | inactive |  |
| COS(=O)(=O)C(F)(F)F | inactive |  |
| O=S(=O)(O)c1ccc2cc(O)ccc2c1 | inactive |  |
